Beta cell apopt: beta cell apoptosis inhibition; INS-1E cytokine-induced death, ATP luminescence, 48 h; percent of positive-control rescue, neutral wells zero; protection from apoptosis, % (concentration not given with the values); 300,000 tested, 0.8% active;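 active = Every replicate reaches about 75%, or at least half do and their mean reaches it too, limit read from the data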;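 note: 0% = cytokine-treated negative control wells and 100% = positive control rescue; higher means more ATP so stronger rescue from cytokine killing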
CSC inhib: blocks cancer stem cells | cancer stem cell-like cells viability, luminescence | inhibition, % at 7.5 µM | 300,000 tested, 1.1% active; in the data active = inhibition above about 75%; tested in HMLE shEcad cells
Mdm2 MdmX PPI: inhibitors of human Mdm2/MdmX interaction; O15151+Q00987; SaOS-2 split-luciferase Mdm2/MdmX complementation, luminescence; inhibition, % at 8 µM; 330,000 tested, 3% active; AID 485346;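 active = inhibition of at least 50% at 8 µM in the primary screen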
697 NFkB inh: lowers PMA/ionomycin-induced NF-kB signal in 697 B cells | 330,000 tested, 0.33% active | 697 B-cell NF-kB luciferase reporter, 16 h | inhibition, % at 4 µM | AID 435022; in the data active = inhibition above about 35%
Jurkat NFkB inh: lowers PMA/ionomycin-induced NF-kB signal in Jurkat cells | PMA/ionomycin-induced NF-kB luciferase reporter, luminescence | inhibition, % at 4 µM | 330,000 tested, 0.53% active; in the data active = inhibition above about 50%
Gli-Sufu antag: blocks Gli-Sufu signaling in a luciferase reporter | Sufu-KO-LIGHT fibroblasts, Gli luciferase reporter luminescence | inhibition, % at 5 µM | 340,000 tested, 0.74% active | AID 588413;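 active = inhibition above about 55%, limit read from the data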;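 note: 0% = DMSO-treated cells and 100% = wells with medium but no cells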
Jurkat NFkB conf: lowers PMA/ionomycin-induced NF-kB signal in Jurkat cells; inhibition, % at 4 µM; 2,700 tested, 27% active; AID 435020; Jurkat NF-kB luciferase, 16 h; shares compounds with Jurkat NFkB inh;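 active = inhibition reaching about 45% at 4 µM in either replicate, limit read from the data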;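 note: plate controls were PMA/ionomycin stimulated DMSO wells for no effect and unstimulated DMSO wells for full effect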
* marks the source's active call; other numbers are inactive results; ? = inconclusive; / = no result given. An excerpt weighted towards active compounds, which were near 4.5% of everything screened.

SMILES	Beta cell apopt	CSC inhib	Mdm2 MdmX PPI	697 NFkB inh	Jurkat NFkB inh	Gli-Sufu antag	Jurkat NFkB conf
COc1ccc(NC(=O)CN(C)C(=O)CSCc2ccc(C)cc2)cc1	0.2	-11.9	6.0	0.4	3.6	-4.8	/
COc1cc(/C=N/NC(=O)c2ccc(COc3cc(C)ccc3C(C)C)cc2)cc(OC)c1O	28.2	21.7	27.5	-143.6	2.6	20.6	/
O=C(NCCc1ccc(Cl)cc1)c1cc(S(=O)(=O)N2CCCCC2)c[nH]1	-0.9	3.9	17.0	-5.0	4.8	1.4	/
COc1ccc(-c2cccc(-c3cc(=O)oc4ccc(C(C)(C)C)cc34)c2)cc1	/	/	13.5	-11.7	/	-3.8	/
COc1ccc(NC(=O)CN(C)Cc2c(F)cccc2Cl)cc1S(=O)(=O)N1CCCCC1	2.6	26.1	1.1	-2.0	-5.3	8.1	/
Clc1cccc(-c2nnc(-c3ccccc3)o2)c1	4.7	19.7	-188.3	-227.0	-183.9	-4.5	-93.4
COc1ccc(Nc2nnc(C)c3ccccc23)cc1C(N)=O	-0.9	-11.3	9.6	2.9	5.0	-1.2	/
Cc1ccc2c(c1)Sc1c(ccc3ccccc13)N2	103.9*	39.3	-65.4	-219.3	-170.8	-91.8	-28.0
CC(/C=C1\SC(=S)N(CCCC(=O)Nc2ccc(C(=O)O)c(O)c2)C1=O)=C\c1ccccc1	1.2	22.4	/	/	/	31.6	/
CCn1c(SCC(=O)N(C)CC(=O)Nc2ccc(F)c(F)c2F)nnc1-c1ccco1	/	3.3	7.9	5.7	-5.9	-5.8	/
CCCCNc1c(-c2ccc(SC3CCCCC3)cc2)nc2ccccn12	?	81.8*	-62.5	-36.6	-177.7	-63.4	-100.2
O=S(=O)(Nc1c(F)cccc1F)c1ccc(Cl)nc1	-1.0	-5.7	6.6	20.2	5.8	1.3	/
CC(C)c1ccc(C(C(=O)NC2CCCC2)N(C(=O)c2csnn2)C2CC2)cc1 (centres undefined)	3.7	-0.9	-15.8	9.1	13.5	30.1	/
Cc1cccc(NC(=O)c2cc3ccccc3o2)c1	-2.4	22.3	-177.7	-50.0	-172.9	-88.3	-96.4
CC(C)c1ccc(N(CC(=O)N2CCN(Cc3ccccc3)CC2)S(C)(=O)=O)cc1	-2.6	-11.1	-1.7	5.9	-5.9	19.6	/
COc1ccccc1NC(=O)CSc1nnc(-c2ccc(C)cc2)o1	8.1	7.0	-189.5	-141.2	-162.5	-70.2	-90.7
c1ccc2c(c1)oc1c(Nc3ccc(CN4CCOCC4)cc3)ncnc12	17.1	-14.4	-50.1	-141.3	-155.3	13.6	-117.4
O=C1/C(=C/c2ccc(O)cc2)SC(=S)N1Cc1cccnc1	0.0	7.1	16.8	-2.3	9.4	1.7	/
Cc1ccc(N/N=C(\C#N)C(=N)N2CCOCC2)cc1	-3.4	-7.7	-47.5	-16.7	-61.3	-12.1	/
Cc1nonc1OCCN1CCN(c2ccc([N+](=O)[O-])cc2)CC1	4.9	1.6	19.3	-17.7	58.4*	-11.8	24.1
O=C(Cn1c(=O)c2cccn2c2cccnc21)N1CCN(c2ccc(Cl)cc2)CC1	-4.0	-13.2	23.5	-8.2	16.7	7.1	/
CCCNS(=O)(=O)c1ccc(OCC(=O)NCC2CCCO2)cc1 (centres undefined)	-5.6	5.8	15.1	8.8	2.4	-30.0	/
CCOCCCNC(=O)c1cc(C)nn1-c1ccccc1	/	-2.9	7.4	6.1	10.6	3.3	/
O=C(Nc1nc2c(s1)CCCC2)c1ccc(Br)s1	20.2	5.2	-172.6	-221.3	-190.1	-51.9	-104.8
Cc1ccc(/C(N)=N/OC(=O)c2cccc(F)c2)cc1	-4.7	3.7	-59.1	-152.3	-135.6	-2.2	/
SMILES	Beta cell apopt	CSC inhib	Mdm2 MdmX PPI	697 NFkB inh	Jurkat NFkB inh	Gli-Sufu antag	Jurkat NFkB conf
COc1cccc(Nc2nc(-c3ccccc3O)nc3ccccc23)c1	7.8	8.2	24.7	0.1	-22.9	1.7	/
CN1Cc2cc(C(=O)c3ccccc3O)cnc2NC1=O	1.3	-6.7	23.0	17.2	-2.1	-2.2	/
O=C1C=C(c2ccc(F)nc2)C[C@@H](c2ccc3c(c2)OCO3)C1	1.6	18.2	22.0	12.9	9.4	-1.9	/
S=C(c1ccc(-c2cccc(Cl)c2)o1)N1CCCCC1	5.1	/	-311.3	-178.0	-165.9	-113.0	-90.2
c1ccc(C2=Nn3c(nnc3-c3ccncc3)SC2)cc1	-15.1	-8.0	/	/	/	-10.9	/
COc1cccc(NC(=O)CSc2nnc(-c3ccc(C)cc3)o2)c1	0.3	13.3	-278.9	-30.4	-185.2	-22.4	-23.9
CCN(C(=O)COC(=O)CNC(=O)c1ccccc1C)C1=CCCCC1	-1.6	/	-19.8	4.4	-3.5	32.4	/
Cc1cc(C(=O)Nc2cccc(C(=O)O)c2)oc1C	0.0	8.5	0.9	-5.8	56.0*	-83.5	5.3
Cc1ccc(NS(=O)(=O)c2ccc(C(=O)NC3CCN(Cc4ccccc4)CC3)cc2)cc1	36.8	8.9	34.8	15.5	57.1*	15.3	58.8*
Cc1ncsc1C(=O)Nc1nc2c(s1)CCCC2	17.9	44.6	-63.8	-64.0	-104.9	-47.3	/
CC(=O)O[C@H]1C(=O)[C@@]2(C)C([C@H](OC(=O)c3ccccc3)[C@]3(O)C[C@H](OC(=O)[C@H](O)[C@@H](NC(=O)c4ccccc4)c4ccccc4)C(C)=C1C3(C)C)[C@]1(OC(C)=O)CO[C@@H]1C[C@H]2O (some centres undefined)	22.5	48.5	42.5	-34.6	67.1*	-2.3	69.8*
Nc1ccccc1-c1nnc(-c2ccc(-c3ccccc3)cc2)o1	-9.2	/	-140.6	-175.0	-154.2	-68.5	-73.7
O=C(COC(=O)c1cccc(S(=O)(=O)Nc2ccc(F)cc2)c1)NCCN1C(=O)CSC1=O	-4.6	-1.0	4.5	22.8	7.8	-2.5	/
CS(=O)(=O)N(CC(=O)Nc1cccc(F)c1)c1cccc([N+](=O)[O-])c1	23.0	-11.0	1.8	-22.0	-8.9	8.7	/
O=C(NCc1ccco1)C1CC(c2ccc(Cl)c(Cl)c2)=NO1 (centres undefined)	6.4	-12.1	35.1	2.6	51.9*	-3.5	15.4
O=C(/C=C/c1ccc2c(c1)OCO2)Nc1nc2ccccc2s1	58.0	67.3	47.6	-162.0	-167.6	-93.2	-65.2
CC(C)CN(C(=O)COC(=O)c1ccccc1SCC(=O)N1CCCC1)C1CCS(=O)(=O)C1 (centres undefined)	/	/	/	/	/	5.0	/
COc1ccccc1N1CCN(C2CCN(C(=O)COc3ccccc3)CC2)CC1	0.1	8.4	11.1	9.7	-11.9	27.8	/
O=C(Nc1ccc(N2CCOCC2)cc1)c1ccc(Cl)c(S(=O)(=O)N2CCCCC2)c1	38.0	/	6.8	26.7	50.9*	39.3	56.8*
COc1cccc(/C=N/Nc2nc3ccccc3n3cnnc23)c1	-2.6	-5.4	18.9	12.8	13.3	3.2	/
CC(=O)Nc1cccc(NC(=O)CCNC(=O)c2ccccc2)c1	1.5	-1.8	/	/	/	20.7	/
CCCCNc1c(-c2ccc(-c3ccc(C(C)=O)cc3)c(OC)c2)nc2cc(C)ccn12	42.2	/	32.9	-32.8	-2.0	-16.5	/
Cc1noc(C)c1COc1cccc(C(=O)OC(C)C(=O)Nc2ccc3c(c2)OCO3)c1 (centres undefined)	5.5	/	42.1	10.6	58.0*	4.3	23.4

High-throughput results deposited in PubChem by several laboratories.
